Experimental data reported in the supplement of paper PMC8975748.
Where a name gives a salt, the structure may show the parent alone. ± gives the standard deviation of the averaged measurements.

Experiments:
[1] = system: Saccharomyces cerevisiae BY4741 SeMeCo community; experiment: mean cell size (pixel area) (pixels); higher = larger cells; conditions: 10 µM; 24 h; SM minimal medium
Summary of the method: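 Yeast cells were fixed with paraformaldehyde, imaged by automated confocal microscopy and analysed in Harmony to obtain mean cell pixel area per well. They came from a four-plasmid fluorescent Saccharomyces cerevisiae BY4741 community, each plasmid complementing one auxotrophy and carrying a fluorescent marker. Before imaging, 70 µl of culture at OD600 = 0.3 was incubated for 24 h in SM medium in 384-well plates predosed acoustically with drug (final 10 µM). Values are means of 3 replicates. Same SeMeCo high-content imaging drug screen: Selleck FDA-approved drugs at 10 µM, 24 h in SM medium, 384-well plates, 3 replicates.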

[2] = system: Saccharomyces cerevisiae BY4741 SeMeCo community; experiment: z-score of prototroph abundance vs DMSO median; higher = larger share of this subpopulation than in DMSO controls; conditions: 10 µM; 24 h; SM minimal medium; subpopulation (auxotrophy): Prototroph
Summary of the method: (§1)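 Four plasmids, each restoring a single auxotrophy and encoding a distinct fluorescent protein, were carried by a Saccharomyces cerevisiae BY4741 community. After overnight growth to OD600 1.0 and dilution to 0.3, 70 µl per well was grown for 24 h in minimal SM medium on 384-well plates acoustically predosed with library drugs at 10 µM final. Following paraformaldehyde fixation, automated confocal microscopy was used, with single-auxotroph fluorescent strains defining thresholds and autofluorescence correction. Subpopulation abundance was then scored as a z-score against the vehicle-well median.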

[3] = system: Saccharomyces cerevisiae BY4741 SeMeCo community; experiment: z-score of subpopulation abundance vs DMSO median, subpopulation auxotrophic for L; higher = larger share of this subpopulation than in DMSO controls; conditions: 10 µM; 24 h; SM minimal medium; subpopulation (auxotrophy): L
Summary of the method: as §1

[4] = system: Saccharomyces cerevisiae BY4741 SeMeCo community; experiment: z-score of subpopulation abundance vs DMSO median, subpopulation auxotrophic for U; higher = larger share of this subpopulation than in DMSO controls; conditions: 10 µM; 24 h; SM minimal medium; subpopulation (auxotrophy): U
Summary of the method: as §1

[5] = system: Saccharomyces cerevisiae BY4741 SeMeCo community; experiment: z-score of subpopulation abundance vs DMSO median, subpopulation auxotrophic for H; higher = larger share of this subpopulation than in DMSO controls; conditions: 10 µM; 24 h; SM minimal medium; subpopulation (auxotrophy): H
Summary of the method: as §1

[6] = system: Saccharomyces cerevisiae BY4741 SeMeCo community; experiment: z-score of subpopulation abundance vs DMSO median, subpopulation auxotrophic for LM; higher = larger share of this subpopulation than in DMSO controls; conditions: 10 µM; 24 h; SM minimal medium; subpopulation (auxotrophy): LM
Summary of the method: as §1

[7] = system: Saccharomyces cerevisiae BY4741 SeMeCo community; experiment: z-score of subpopulation abundance vs DMSO median, subpopulation auxotrophic for HM; higher = larger share of this subpopulation than in DMSO controls; conditions: 10 µM; 24 h; SM minimal medium; subpopulation (auxotrophy): HM
Summary of the method: as §1

[8] = system: Saccharomyces cerevisiae BY4741 SeMeCo community; experiment: z-score of subpopulation abundance vs DMSO median, subpopulation auxotrophic for HU; higher = larger share of this subpopulation than in DMSO controls; conditions: 10 µM; 24 h; SM minimal medium; subpopulation (auxotrophy): HU
Summary of the method: as §1

[9] = system: Saccharomyces cerevisiae BY4741 SeMeCo community; experiment: z-score of subpopulation abundance vs DMSO median, subpopulation auxotrophic for UM; higher = larger share of this subpopulation than in DMSO controls; conditions: 10 µM; 24 h; SM minimal medium; subpopulation (auxotrophy): UM
Summary of the method: as §1

[10] = system: Saccharomyces cerevisiae BY4741 SeMeCo community; experiment: z-score of subpopulation abundance vs DMSO median, subpopulation auxotrophic for HL; higher = larger share of this subpopulation than in DMSO controls; conditions: 10 µM; 24 h; SM minimal medium; subpopulation (auxotrophy): HL
Summary of the method: as §1

[11] = system: Saccharomyces cerevisiae BY4741 SeMeCo community; experiment: z-score of subpopulation abundance vs DMSO median, subpopulation auxotrophic for HLU; higher = larger share of this subpopulation than in DMSO controls; conditions: 10 µM; 24 h; SM minimal medium; subpopulation (auxotrophy): HLU
Summary of the method: as §1

[12] = system: Saccharomyces cerevisiae BY4741 SeMeCo community; experiment: z-score of subpopulation abundance vs DMSO median, subpopulation auxotrophic for HLM; higher = larger share of this subpopulation than in DMSO controls; conditions: 10 µM; 24 h; SM minimal medium; subpopulation (auxotrophy): HLM
Summary of the method: as §1

[13] = system: Saccharomyces cerevisiae BY4741 SeMeCo community; experiment: z-score of subpopulation abundance vs DMSO median, subpopulation auxotrophic for HUM; higher = larger share of this subpopulation than in DMSO controls; conditions: 10 µM; 24 h; SM minimal medium; subpopulation (auxotrophy): HUM
Summary of the method: as §1

[14] = system: Saccharomyces cerevisiae BY4741 SeMeCo community; experiment: z-score of subpopulation abundance vs DMSO median, subpopulation auxotrophic for LUM; higher = larger share of this subpopulation than in DMSO controls; conditions: 10 µM; 24 h; SM minimal medium; subpopulation (auxotrophy): LUM
Summary of the method: as §1

[15] = system: Saccharomyces cerevisiae BY4741 SeMeCo community; experiment: z-score of subpopulation abundance vs DMSO median, subpopulation auxotrophic for HLUM; higher = larger share of this subpopulation than in DMSO controls; conditions: 10 µM; 24 h; SM minimal medium; subpopulation (auxotrophy): HLUM
Summary of the method: as §1

[16] = system: Saccharomyces cerevisiae BY4741 SeMeCo community; experiment: z-score of subpopulation abundance vs DMSO median, subpopulation auxotrophic for M; higher = larger share of this subpopulation than in DMSO controls; conditions: 10 µM; 24 h; SM minimal medium; subpopulation (auxotrophy): M
Summary of the method: as §1

[17] = system: Saccharomyces cerevisiae BY4741 SeMeCo community; experiment: z-score of subpopulation abundance vs DMSO median, subpopulation auxotrophic for LU; higher = larger share of this subpopulation than in DMSO controls; conditions: 10 µM; 24 h; SM minimal medium; subpopulation (auxotrophy): LU
Summary of the method: as §1

Row | SMILES | mean cell size [1] | z-score of prototroph abundance [2] | z-score of subpopulation abundance [3] | z-score of subpopulation abundance [4] | z-score of subpopulation abundance [5] | z-score of subpopulation abundance [6] | z-score of subpopulation abundance [7] | z-score of subpopulation abundance [8] | z-score of subpopulation abundance [9] | z-score of subpopulation abundance [10] | z-score of subpopulation abundance [11] | z-score of subpopulation abundance [12] | z-score of subpopulation abundance [13] | z-score of subpopulation abundance [14] | z-score of subpopulation abundance [15] | z-score of subpopulation abundance [16] | z-score of subpopulation abundance [17]
1 | COCCOC(=O)C1=C(C)NC(C)=C(C(=O)OC/C=C/c2ccccc2)C1c1cccc([N+](=O)[O-])c1 (stereo not drawn) [Cilnidipine] | 12.3 ± 0.24 | -0.13 | 0.77 | -0.53 | 1.28 | 0.12 | 0.7 | 0.24 | -0.33 | 0.94 | 1.34 | -0.44 | 0.37 | -0.1 | -0.48 | – | –
2 | CCCCCOc1ccccc1/C(=C\SC)n1ccnc1 [Neticonazole Hydrochloride] | 11.8 ± 0.13 | – | -1.5 | -1.45 | 16.5 | -1.01 | 3.53 | – | 14.5 | 4.4 | – | 23.8 | 6.29 | 3.33 | 13 | -1.87 | -2.84
3 | CCN1CCN(C(=O)N[C@@H](C(=O)N[C@@H]2C(=O)N3[C@@H]2SC(C)(C)[C@@H]3C(=O)O)c2ccccc2)C(=O)C1=O [Piperacillin Sodium] | 12.6 ± 0.14 | -0.12 | 1.08 | -0.72 | -0.01 | 0.88 | 1.21 | -0.25 | -0.96 | 0.54 | – | 0.59 | 0.48 | 0.86 | -0.13 | 0.21 | -0.03
4 | CN(C)[C@@H](CCOc1cccc2ccccc12)c1ccccc1 [Dapoxetine HCl] | 12.3 ± 0.037 | 0.05 | 0.84 | -0.41 | -0.41 | 0.47 | -0.39 | – | -0.35 | 0.57 | – | -0.47 | -0.28 | 0.92 | -0.01 | -0.23 | 0.55
5 | Cn1c(=O)c2c(ncn2CC(O)CO)n(C)c1=O (stereo not drawn) [Dyphylline] | 12.55 ± 0.12 | 1.12 | – | 0.26 | -0.64 | -0.74 | -0.97 | -0.83 | – | – | -0.29 | -0.91 | -1.32 | – | -0.64 | – | –
6 | CN[C@H](CC(C)C)C(=O)N[C@H]1C(=O)N[C@@H](CC(N)=O)C(=O)N[C@H]2C(=O)N[C@H]3C(=O)N[C@H](C(=O)N[C@H](C(=O)O)c4cc(O)cc(O)c4-c4cc3ccc4O)[C@H](O)c3ccc(c(Cl)c3)Oc3cc2cc(c3O[C@@H]2O[C@H](CO)[C@@H](O)[C@H](O)[C@H]2O[C@H]2C[C@](C)(N)[C@H](O)[C@H](C)O2)Oc2ccc(cc2Cl)[C@H]1O [Vancomycin] | – | 0.81 | -0.12 | -0.09 | -0.2 | -0.43 | -0.74 | -0.91 | -0.16 | -0.12 | -0.21 | -0.2 | -0.71 | -0.78 | – | – | –
7 | CNS(=O)(=O)CCc1ccc2[nH]cc(C3CCN(C)CC3)c2c1 [Naratriptan HCl] | 12.4 ± 0.17 | 0.15 | -0.79 | 0.55 | -0.46 | 0.06 | -0.44 | 0.27 | – | -0.28 | – | -0.19 | -0.27 | – | -0.77 | 0.48 | 0.2
8 | COc1cc(NC(C)CCCN)c2ncccc2c1 (stereo not drawn) [Primaquine Diphosphate] | 12.6 ± 0.24 | – | -0.56 | -1.22 | – | 0.09 | 0.98 | -1.2 | -0.88 | -0.43 | – | 0.32 | -1.39 | -0.75 | -0.49 | 1.17 | -1.15
9 | C#CCN(C)Cc1ccccc1 [Pargyline hydrochloride] | 12.7 ± 0.23 | 0.24 | 0.76 | 0.56 | -0.83 | -0.51 | -0.95 | -0.08 | -0.55 | -0.44 | – | -0.13 | 0 | 0.15 | 0.1 | -0.55 | 1.29
10 | O=C(O[C@H]1CN2CCC1CC2)N1CCc2ccccc2[C@@H]1c1ccccc1 [Solifenacin succinate] | – | – | – | – | -0.91 | 0.27 | 0 | 0.28 | – | 0.67 | 0.46 | 0.25 | 0.3 | 0.68 | 0.94 | – | 0.43
11 | O=C(O)CCC(=O)Nc1ccc(S(=O)(=O)Nc2nccs2)cc1 [Succinylsulfathiazole] | 12.52 ± 0.1 | – | -0.22 | 0.33 | -1.14 | -0.35 | -0.78 | -0.31 | 0.02 | -0.84 | – | -1.01 | -0.33 | -0.95 | -0.62 | -0.13 | -0.4
12 | Cc1cc(CC(C)CC(C)(C)C)n(O)c(=O)c1 (stereo not drawn) [Piroctone Olamine] | 12 ± 0.34 | -16.9 | 1.41 | 1.32 | – | 6.65 | 24 | 31.8 | 6.25 | – | – | 39.5 | 30.2 | 16 | 16.6 | 0.45 | 2.47
13 | CC(C)c1c(C(=O)Nc2ccccc2)c(-c2ccccc2)c(-c2ccc(F)cc2)n1CC[C@@H](O)C[C@@H](O)CC(=O)O [Atorvastatin] | 11.1 ± 0.15 | -2.62 | 1.5 | 0.32 | – | -0.19 | 2.44 | 2.62 | 1.48 | 5.39 | – | 1.21 | 2.1 | 0.92 | 0.49 | -2.26 | 1.58
14 | CN(C)CCC=C1c2ccccc2C=Cc2ccccc21 [Cyclobenzaprine HCl] | 12.59 ± 0.046 | -0.37 | -0.14 | – | -0.68 | 0.01 | -0.88 | 0.59 | 1.09 | -0.13 | – | 0.13 | -0.09 | -0.09 | 0.14 | 0 | -0.04
15 | O=C(O)Cc1ccccc1Nc1c(Cl)cccc1Cl [Diclofenac Diethylamine] | 12.66 ± 0.1 | 2.27 | 0.07 | -1.34 | – | -0.51 | -0.49 | -1.85 | -1.81 | -1.1 | – | -0.26 | -1.96 | -1.21 | 0 | -0.07 | -0.75
